# Reference: PubChem BioAssay
# Some of the results follow. Calls of active or inactive are those of the source.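 Rule for the calls, unless noted: active = mean inhibition above about 50% in the one-dose retest (limit read from the data); inactive = the rest.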
# Legend:
# [1] = biological target: Sentrin-specific protease 8 (Homo sapiens) (UniProt Q96LD8); assay: SENP8 protease inhibitors, retest, confirmation, biochemical, luminescence, single concentration (AID 488912;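 active = mean inhibition across replicates above about 50%, limit read from the data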); conditions: Recombinant SENP8, Z-RLRGG-aminoluciferin luminescence, 60 min; at 12.5 µM; stronger effect = higher value
# [2] = biological target: Sentrin-specific protease 6 (Homo sapiens) (UniProt Q9GZR1); assay: SENP6 protease inhibitors, confirmation, biochemical, luminescence, single concentration (AID 488915); conditions: recombinant SENP6, Z-RLRGG-aminoluciferin luminescence; at 12.5 µM; stronger effect = higher value
# [3] = biological target: Sentrin-specific protease 7 (Homo sapiens) (UniProt Q9BQF6); assay: SENP7 protease inhibitors, retest, confirmation, biochemical, luminescence, single concentration (AID 488917); conditions: recombinant SENP7, Z-RLRGG-aminoluciferin luminescence, 40 min; at 12.5 µM; stronger effect = higher value
# Caspase-3 (Homo sapiens) = Caspase-3 (Homo sapiens) (UniProt P42574); assay: caspase-3 protease inhibitors, confirmation, selectivity assay for SENP inhibitor project, biochemical, single concentration (AID 488918;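 active = mean inhibition above about 50%, limit read from the data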;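 note: plate controls were enzyme with DMSO for no effect and wells without caspase-3 for full effect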); conditions: purified caspase-3, Z-DEVD-aminoluciferin luminescence, 60 min; at 12.5 µM; stronger effect = higher value
# [4] = luciferase luminescence interference by compounds, confirmation, artefact control for SENP inhibitor project, biochemical, single concentration, SENP8 reaction pre-completed (AID 488919;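 active = mean inhibition above about 50% when retested at one dose, limit read from the data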;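 note: plate controls were DMSO wells with completed reaction for no effect and substrate without enzyme for full effect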); conditions: Pre-incubated SENP8/Z-RLRGG-aminoluciferin, at 12.5 µM, stronger effect = higher value
# [5] = biological target: Tumor necrosis factor receptor superfamily member 10B (Homo sapiens) (UniProt O14763); assay: caspase-8 TRAIL sensitization, hit retest, confirmation, cell-based, NB7+caspase-8, with/without TRAIL, luminescence panel (AID 651596; in the data active = activity above about 50%); conditions: NB7 neuroblastoma + caspase-8, TRAIL sensitization, luminescence viability, with TRAIL, mean of runs, at 10 µM, stronger effect = higher value
# [6] = as above; conditions: NB7 neuroblastoma + caspase-8, without TRAIL, luminescence viability, without TRAIL, mean of runs, at 10 µM
# [7] = biological target: Protein Mdm4 (Homo sapiens) + E3 ubiquitin-protein ligase Mdm2 (Homo sapiens) (UniProt O15151+Q00987); assay: retested Mdm2-MdmX interaction blockers, confirmation, cell-based, luminescence, single concentration, set 2 (AID 504601;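 active = mean inhibition of the luminescence signal across two replicates at or above 26 percent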); conditions: SaOS-2 split-luciferase Mdm2/MdmX complementation, at 8 µM, stronger effect = higher value
# [8] = fluorescence interference of Apaf-1 inhibitor hits, dose response, artefact control for Apaf-1 inhibitor project (AID 588538; call rule not given here); conditions: fluorescence interference counterscreen, Apaf-1 assay format
# PEG-3 [9] = biological target: PEG-3 (UniProt Q6IN02); assay: Peg3 promoter luciferase inhibitors, potency, dose response, cell-based, HeLa, CREF/GAPDH counter-screen panel (AID 624167); conditions: CREF/GAPDH counter-screens; HeLa PEG-Prom luciferase reporter, overnight, run 1, dose range 1, at 100 µM (top of the series) unless noted
# PEG-3 [10] = biological target: PEG-3 (UniProt Q6IN02); assay: as above; conditions: CREF/GAPDH counter-screens; HeLa PEG-Prom luciferase reporter, overnight, run 2, dose range 1, at 100 µM (top of the series) unless noted
# [11] = biological target: Tumor necrosis factor receptor superfamily member 10B (Homo sapiens) (UniProt O14763); assay: TRAIL sensitizers in caspase-8 expressing neuroblastoma cells, dose response, NB7 cells plus caspase-8, luminescence, panel (AID 652002); conditions: NB7 neuroblastoma +caspase-8, TRAIL sensitization, luminescence viability, NB7+Caspase-8, with TRAIL, run 1; at 12.5 µM (top of the series)
# [12] = biological target: Tumor necrosis factor receptor superfamily member 10B (Homo sapiens) (UniProt O14763); assay: as above; conditions: NB7 neuroblastoma +caspase-8, TRAIL sensitization, luminescence viability, NB7+Caspase-8, with TRAIL, run 2; at 12.5 µM (top of the series)
# [13] = as above; conditions: NB7 neuroblastoma +caspase-8, no TRAIL, compound-alone cytotoxicity counter-screen, luminescence viability, NB7+Caspase-8, run 1; at 12.5 µM (top of the series) unless noted
# [14] = as above; conditions: NB7 neuroblastoma +caspase-8, no TRAIL, compound-alone cytotoxicity counter-screen, luminescence viability, NB7+Caspase-8, run 2; at 12.5 µM (top of the series) unless noted
# [15] = Apaf-1 inhibitors, single-dose retest, confirmation, biochemical, fluorescence, DEVD-Rh110, 20 µM (AID 504614;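 active = mean inhibition of at least 40% at 20 µM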;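 note: plate controls were DMSO wells for no effect and DEVD-CHO caspase inhibitor control wells for full effect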); conditions: reconstituted apoptosome, caspase-3 DEVD-Rh110 fluorescence; at 20 µM; stronger effect = higher value
# [16] = Rh110 fluorescence interference by putative Apaf-1 inhibitors, confirmation, artefact control for Apaf-1 inhibitor project, biochemical, 20 µM (AID 504615;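 active = signal rise of 40% or more at 20 µM, treated as a fluorescence artifact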); conditions: quenched caspase reaction, at 20 µM, stronger effect = higher value
# [17] = inhibition of Brca1/Bard1 split-luciferase complementation, confirmation, counter-screen for Mdm2/MdmX interaction inhibitor project, luminescence, single concentration (AID 504668; call rule not given here); conditions: Brca1/Bard1 bimolecular luciferase complementation counterscreen, at 8 µM, stronger effect = higher value
# [18] = Peg3 promoter reporter inhibitors, retest, confirmation, cell-based, HeLa, luciferase reporter, single concentration (AID 602417;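 active = at 20 µM dose, 40% or more inhibition averaged across four replicates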); conditions: HeLa PEG-Prom luciferase reporter, luminescence, overnight; at 20 µM; stronger effect = higher value
# Sequence of PEG-3 (Q6IN02 whole entry, looked up): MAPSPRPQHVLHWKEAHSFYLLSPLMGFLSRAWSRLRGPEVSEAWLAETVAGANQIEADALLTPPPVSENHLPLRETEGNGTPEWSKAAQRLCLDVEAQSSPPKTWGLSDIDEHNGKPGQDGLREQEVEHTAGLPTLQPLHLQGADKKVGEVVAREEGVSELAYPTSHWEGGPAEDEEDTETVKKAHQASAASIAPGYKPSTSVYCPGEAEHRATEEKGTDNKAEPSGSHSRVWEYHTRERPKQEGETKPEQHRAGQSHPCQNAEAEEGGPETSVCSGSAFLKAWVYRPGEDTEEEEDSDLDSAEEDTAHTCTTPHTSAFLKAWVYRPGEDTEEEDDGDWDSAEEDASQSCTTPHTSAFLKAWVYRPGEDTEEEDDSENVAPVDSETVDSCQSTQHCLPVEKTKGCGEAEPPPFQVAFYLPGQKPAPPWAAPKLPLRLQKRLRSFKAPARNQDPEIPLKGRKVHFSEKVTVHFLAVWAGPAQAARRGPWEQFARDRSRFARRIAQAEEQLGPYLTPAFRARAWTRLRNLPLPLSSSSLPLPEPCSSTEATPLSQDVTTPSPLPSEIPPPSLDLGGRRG
# Sequence of Tumor necrosis factor receptor superfamily member 10B (Homo sapiens) (O14763 whole entry, looked up): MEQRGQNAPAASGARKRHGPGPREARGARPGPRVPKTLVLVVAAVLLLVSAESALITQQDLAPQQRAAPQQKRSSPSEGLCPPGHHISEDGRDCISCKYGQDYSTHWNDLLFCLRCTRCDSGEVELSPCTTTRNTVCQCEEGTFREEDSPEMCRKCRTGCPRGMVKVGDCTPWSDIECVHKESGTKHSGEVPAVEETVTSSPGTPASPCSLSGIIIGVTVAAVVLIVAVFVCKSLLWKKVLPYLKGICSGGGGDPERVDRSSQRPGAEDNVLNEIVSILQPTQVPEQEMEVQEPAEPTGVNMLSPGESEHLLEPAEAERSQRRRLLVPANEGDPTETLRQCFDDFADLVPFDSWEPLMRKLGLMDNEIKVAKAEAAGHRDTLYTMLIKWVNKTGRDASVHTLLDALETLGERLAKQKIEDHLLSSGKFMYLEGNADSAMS
# Sequence of Sentrin-specific protease 6 (Homo sapiens) (Q9GZR1 628-1112 limits assumed): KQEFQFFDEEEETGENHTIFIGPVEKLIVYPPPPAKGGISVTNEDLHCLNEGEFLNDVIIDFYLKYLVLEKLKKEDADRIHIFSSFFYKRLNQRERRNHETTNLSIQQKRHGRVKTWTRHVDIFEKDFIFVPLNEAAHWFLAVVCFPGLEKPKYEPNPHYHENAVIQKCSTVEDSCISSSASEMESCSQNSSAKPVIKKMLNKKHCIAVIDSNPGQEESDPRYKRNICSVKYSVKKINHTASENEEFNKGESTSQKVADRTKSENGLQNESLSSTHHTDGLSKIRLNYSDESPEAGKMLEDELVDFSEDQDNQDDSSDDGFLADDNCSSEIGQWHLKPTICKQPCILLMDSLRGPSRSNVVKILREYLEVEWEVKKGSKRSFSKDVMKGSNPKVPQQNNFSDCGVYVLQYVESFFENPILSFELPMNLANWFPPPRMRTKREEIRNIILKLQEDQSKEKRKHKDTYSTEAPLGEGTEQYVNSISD
# Sequence of Caspase-3 (Homo sapiens) (P42574 28-227 limits assumed): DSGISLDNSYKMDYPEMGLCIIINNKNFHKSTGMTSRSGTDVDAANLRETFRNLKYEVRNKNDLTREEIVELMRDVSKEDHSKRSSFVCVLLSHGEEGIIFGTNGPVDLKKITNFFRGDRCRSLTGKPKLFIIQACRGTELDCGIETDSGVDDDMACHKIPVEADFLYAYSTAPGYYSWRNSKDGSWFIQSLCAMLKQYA
# Sequence of Sentrin-specific protease 8 (Homo sapiens) (Q96LD8 whole entry, looked up): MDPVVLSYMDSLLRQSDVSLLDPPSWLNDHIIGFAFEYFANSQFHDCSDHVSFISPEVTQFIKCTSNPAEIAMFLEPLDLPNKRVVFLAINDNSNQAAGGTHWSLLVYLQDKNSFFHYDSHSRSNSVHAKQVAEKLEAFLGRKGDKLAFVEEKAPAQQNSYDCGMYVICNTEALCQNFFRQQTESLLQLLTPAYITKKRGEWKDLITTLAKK
# Sequence of Sentrin-specific protease 7 (Homo sapiens) (Q9BQF6 706-1050 limits assumed): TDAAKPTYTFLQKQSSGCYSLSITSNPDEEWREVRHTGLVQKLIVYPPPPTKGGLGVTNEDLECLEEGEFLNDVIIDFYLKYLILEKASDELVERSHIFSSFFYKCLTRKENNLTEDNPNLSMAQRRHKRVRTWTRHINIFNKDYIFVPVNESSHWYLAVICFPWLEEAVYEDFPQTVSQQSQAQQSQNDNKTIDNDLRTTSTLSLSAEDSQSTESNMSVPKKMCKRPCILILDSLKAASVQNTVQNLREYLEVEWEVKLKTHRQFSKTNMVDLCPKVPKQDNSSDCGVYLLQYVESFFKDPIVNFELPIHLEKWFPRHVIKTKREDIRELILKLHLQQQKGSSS
# Sequence of Protein Mdm4 (Homo sapiens) + E3 ubiquitin-protein ligase Mdm2 (Homo sapiens) (O15151 whole entry, looked up): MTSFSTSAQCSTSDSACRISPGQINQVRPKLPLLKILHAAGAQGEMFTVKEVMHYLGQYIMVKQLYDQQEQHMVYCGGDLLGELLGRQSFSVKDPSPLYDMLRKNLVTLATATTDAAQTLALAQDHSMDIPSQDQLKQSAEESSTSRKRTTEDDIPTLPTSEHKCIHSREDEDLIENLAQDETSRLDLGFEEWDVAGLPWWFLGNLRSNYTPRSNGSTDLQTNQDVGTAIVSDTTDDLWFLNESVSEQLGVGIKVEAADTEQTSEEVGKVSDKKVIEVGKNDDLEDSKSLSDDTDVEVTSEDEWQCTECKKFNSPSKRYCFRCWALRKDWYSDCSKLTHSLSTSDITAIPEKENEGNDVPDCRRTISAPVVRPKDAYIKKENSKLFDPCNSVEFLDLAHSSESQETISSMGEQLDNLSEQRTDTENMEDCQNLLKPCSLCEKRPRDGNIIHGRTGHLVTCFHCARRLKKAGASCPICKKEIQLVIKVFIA
# Sequence of Protein Mdm4 (Homo sapiens) + E3 ubiquitin-protein ligase Mdm2 (Homo sapiens) (Q00987 whole entry, looked up): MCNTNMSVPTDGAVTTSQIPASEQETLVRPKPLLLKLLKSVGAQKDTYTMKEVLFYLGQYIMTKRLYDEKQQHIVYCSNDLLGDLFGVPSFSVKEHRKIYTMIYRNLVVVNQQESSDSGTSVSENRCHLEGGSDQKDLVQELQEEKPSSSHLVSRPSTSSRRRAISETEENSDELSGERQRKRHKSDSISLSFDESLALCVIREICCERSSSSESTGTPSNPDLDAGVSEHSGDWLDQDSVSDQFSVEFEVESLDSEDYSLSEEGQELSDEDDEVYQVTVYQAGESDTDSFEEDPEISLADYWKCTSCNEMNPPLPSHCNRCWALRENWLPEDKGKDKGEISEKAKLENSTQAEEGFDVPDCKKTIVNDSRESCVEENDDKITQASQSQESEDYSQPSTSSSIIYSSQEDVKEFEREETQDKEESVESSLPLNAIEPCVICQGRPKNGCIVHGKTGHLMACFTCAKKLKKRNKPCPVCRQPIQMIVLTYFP
smiles,measurement,setting,value
O=C(Nc1ccn(Cc2ccccc2)n1)c1n[nH]c([N+](=O)[O-])c1Cl,inhibition,[1],96.4% (active)
same,inhibition,[2],97.3% (active)
same,inhibition,[3],102% (active)
same,inhibition,Caspase-3 (Homo sapiens),96.2% (active)
same,inhibition,[4],96.7% (active)
same,activity,[5],64.8%
same,activity,[6],63%
Cc1cccc(NC(=O)/C=C/c2ccc3c(c2)OCO3)n1,inhibition,[1],81.3% (active)
same,inhibition,[2],81% (active)
same,inhibition,[3],95.8% (active)
same,inhibition,Caspase-3 (Homo sapiens),87.1% (active)
same,inhibition,[4],73% (active)
same,activity,[5],80.4%
same,activity,[6],75.4%
CCOC(=O)/C=C/C(=O)OCC(=O)NC(c1ccccc1)c1ccccc1,inhibition,[7],99.7% (active)
CCCCCCCCCCOC(=O)Cn1c(COc2ccc(C)cc2)[n+](C)c2ccccc21,IC50,[8],> 100 µM (inactive)
CN(C)CC(O)COc1ccc(C(C)(C)c2ccc(OCC(O)CN(C)C)cc2)cc1 (centres undefined),inhibition,PEG-3 [9],101%
same,inhibition,PEG-3 [10],99.7%
COc1cccc(/C=N/Nc2cc(C)nc(-c3ccccc3O)n2)c1O,inhibition,PEG-3 [9],100%
same,inhibition,PEG-3 [10],102%
COc1cc(NC(=O)c2[nH]cnc2C(N)=O)cc(C(=O)Nc2cccc(C(F)(F)F)c2)c1,"activity, % sensitization",[11],36.3%
same,"activity, % sensitization",[12],52.5%
same,"activity, % sensitization",[13],5.71%
same,"activity, % sensitization",[14],43.7%
Cc1c(-c2nn(C)c(=O)c3ccccc23)oc2ccc(F)cc2c1=O,inhibition,[15],77.4% (active)
same,activation (fluorescence interference),[16],2.5% (inactive)
CCN(CC)CCOc1ccc2c(c1)C(=NNC(=O)c1ccccn1)c1cc(OCCN(CC)CC)ccc1-2,inhibition,[15],56.1% (active)
same,activation (fluorescence interference),[16],15.8% (inactive)
CCCCNC(=O)C(C)N(CCN(C)C)C(=O)CCCCCN1C(=O)NC(c2ccc(Cl)cc2)C(C(=O)OCc2ccccc2)=C1C (centres undefined),inhibition,[15],22.9% (inactive)
same,activation (fluorescence interference),[16],-179% (inactive)
same,inhibition,[17],27.8% (active)
same,inhibition,[18],99.7% (active)
same,inhibition,PEG-3 [9],102%
same,inhibition,PEG-3 [10],101%
